Source: PubChem BioAssay AID1159580 (chemical genetic matrix, 2015)
The campaign covered roughly 5,500 compounds. About 2,000 (36%) were called active. Not shown: some 18% with an inconclusive outcome. Rule as the data show it: active = normalized growth mostly below about 0.91 (no sharp cut-off); inconclusive = no clear call, values can overlap the other calls; inactive = mostly above about 0.92. Some of the results follow.

Test: chemical genetic growth profiling, strain panel (AID 1159580);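 also: tested at 20 µM; growth read once vehicle control cultures reached saturation at 30 °C; 1 = growth at the plate median or of vehicle wells; lower values mean less growth of the strain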
Conditions: S. cerevisiae deletion strains, growth OD

Measured: normalized growth

CC(C)=CCc1c2c(c3occ(-c4ccc(O)cc4)c(=O)c3c1O)C=CC(C)(C)O2
active: locus YJR043C, strain POL32, hits give low values 0.717 | locus YJR075W, strain HOC1, hits give low values 0.852 | locus YKL160W, strain elf1, hits give low values 0.868 | locus YKL190W, strain CNB1, hits give low values 0.772 | locus YLL026W, hits give low values 0.915 | locus YLR027C, strain aat2, hits give low values 0.907 | locus YLR058C, strain SHM2, hits give low values 0.802 | locus YLR221C, strain rsa3, hits give low values 0.858 | locus YLR268W, strain sec22, hits give low values 0.841 | locus YLR320W, strain mms22, hits give low values 0.863 | locus YLR342W, strain FKS1, hits give low values 0.775 | locus YLR357W, strain rsc2, hits give low values 0.814 | locus YLR371W, strain rom2, hits give low values 0.806 | locus YLR418C, strain cdc73, hits give low values 0.827 | locus YML016C, strain PPZ1, hits give low values 0.677 | locus YMR058W, strain fet3, hits give low values 0.429 | locus YNL128W, strain TEP1, hits give low values 0.643 | locus YNL153C, strain GIM3, hits give low values 0.835 | locus YNL209W, strain ssb2, hits give low values 0.51 | locus YNL233W, strain BNI4, hits give low values 0.787 | locus YOL006C, strain TOP1, hits give low values 0.389 | locus YOR061W, strain CKA2, hits give low values 0.733 | locus YOR069W, strain VPS5, hits give low values 0.87 | locus YOR070C, strain gyp1, hits give low values 0.812 | locus YOR083W, strain WHI5, hits give low values 0.866 | locus YOR106W, strain vam3, hits give low values 0.634 | locus YOR184W, strain ser1, hits give low values 0.869 | locus YOR265W, strain rbl2, hits give low values 0.888 | locus YPL051W, strain arl3, hits give low values 0.658 | locus YPL106C, strain sse1, hits give low values 0.793 | locus YPR167C, strain met16, hits give low values 0.913 | strain wtn01, hits give low values 0.811
inactive: locus YJR066W, strain TOR1, hits give low values 0.906 | locus YKL009W, strain mrt4, hits give low values 0.961 | locus YKL068W, hits give low values 1.01 | locus YKL085W, strain MDH1 (second series), hits give low values 1.02 | locus YKL085W, strain MDH1, hits give low values 1.02 | locus YKR001C, strain vps1, hits give low values 0.927 | locus YKR026C, strain gcn3, hits give low values 1 | locus YKR091W, strain srl3, hits give low values 0.98 | locus YLL001W, strain dnm1, hits give low values 0.937 | locus YLL041C, strain sdh2, hits give low values 0.982 | locus YLR039C, strain RIC1, hits give low values 0.863 | locus YLR102C, strain apc9, hits give low values 1.05 | locus YLR113W, strain HOG1, hits give low values 0.965 | locus YLR258W, strain gsy2, hits give low values 0.926 | locus YLR262C, strain YPT6 (second series), hits give low values 0.881 | locus YLR370C, strain arc18, hits give low values 0.978 | locus YLR384C, strain iki3, hits give low values 1 | locus YML032C, strain rad52, hits give low values 0.987 | locus YML120C, strain ndi1, hits give low values 0.99 | locus YML124C, strain tub3, hits give low values 0.994 | locus YMR078C, strain ctf18, hits give low values 1.03 | locus YMR125W, strain sto1, hits give low values 1.07 | locus YMR129W, hits give low values 0.968 | locus YMR205C, strain PFK2, hits give low values 0.902 | locus YMR223W, strain ubp8, hits give low values 0.936 | locus YMR231W, strain pep5, hits give low values 0.948 | locus YMR307W, strain GAS1, hits give low values 0.724 | locus YNL067W, strain RPL9B, hits give low values 0.93 | locus YNL071W, strain lat1, hits give low values 0.943 | locus YNL183C, strain NPR1, hits give low values 0.908 | locus YNL248C, strain rpa49, hits give low values 0.951 | locus YNL250W, strain rad50, hits give low values 0.999 | locus YNL271C, strain bni1, hits give low values 1.01 | locus YNL298W, strain CLA4, hits give low values 0.991 | locus YNL307C, strain MCK1, hits give low values 0.957 | locus YNL322C, strain KRE1 (second series), hits give low values 1.05 | locus YNR049C, strain mso1, hits give low values 0.999 | locus YNR052C, strain pop2, hits give low values 1 | locus YOL012C, strain htz1 0.443 | locus YOL147C, strain pex11, hits give low values 1 | locus YOR001W, strain rrp6, hits give low values 0.988 | locus YOR080W, strain dia2, hits give low values 0.934 | locus YOR136W, strain idh2, hits give low values 0.996 | locus YOR144C, strain elg1, hits give low values 1 | locus YOR231W, strain MKK1, hits give low values 0.991 | locus YOR270C, strain vph1, hits give low values 0.849 | locus YOR290C, strain snf2, hits give low values 1 | locus YOR316C, strain cot1, hits give low values 0.988 | locus YPL078C, strain atp4, hits give low values 0.985 | locus YPL240C, strain hsp82, hits give low values 0.957 | locus YPL241C, strain CIN2, hits give low values 0.936 | locus YPL256C, strain CLN2, hits give low values 1 | locus YPR119W, strain clb2, hits give low values 1.02 | locus YPR141C, strain kar3, hits give low values 1.01 | locus YPR163C, strain tif3, hits give low values 0.979
